# Key:
# Assay in all cases: DAPPL (digital affinity profiling via proximity ligation, sequencing); 10 mM Tris-HCl pH 7.5, 50 mM NaCl, 1 mM DTT, 4% glycerol, room temperature, 30 min; GST-TFs on glutathione beads, 16-mer random dsDNA library, 0.1% formaldehyde crosslink after washing; high values mean tight binding
# FLI1 = biological target: T1, FLI1 (Homo sapiens, UniProt Q01543 1-452); settings: protein: recombinant; tags: N-terminal GST; dsDNA, one strand shown
# T1 sequence: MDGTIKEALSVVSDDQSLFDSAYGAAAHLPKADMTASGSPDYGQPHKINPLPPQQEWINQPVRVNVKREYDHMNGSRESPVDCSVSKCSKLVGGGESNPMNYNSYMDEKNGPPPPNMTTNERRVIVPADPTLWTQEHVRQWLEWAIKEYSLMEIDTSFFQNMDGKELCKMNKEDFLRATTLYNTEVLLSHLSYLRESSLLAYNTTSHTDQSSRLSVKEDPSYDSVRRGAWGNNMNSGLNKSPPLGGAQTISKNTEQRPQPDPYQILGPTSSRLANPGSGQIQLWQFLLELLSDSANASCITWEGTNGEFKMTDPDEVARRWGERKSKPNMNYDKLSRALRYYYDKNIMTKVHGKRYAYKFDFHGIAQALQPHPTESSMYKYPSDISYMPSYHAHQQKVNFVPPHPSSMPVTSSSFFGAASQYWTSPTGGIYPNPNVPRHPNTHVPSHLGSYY
# Method in brief: (§1)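 Beads coated with glutathione captured GST-fused human transcription factors that had been expressed in yeast, and the factors were then given DNA barcodes and pooled with a tag-only sample. The pools were incubated with 200 nmole of a random double-stranded 16-mer DNA library in Tris/NaCl/DTT/glycerol buffer for 30 min at room temperature, washed, crosslinked with 0.1% formaldehyde and proximity-ligated with BsaI/T4 ligase at 37 °C for 1 h. PCR amplification and Illumina NextSeq500 sequencing came last. Binding signal is each hexamer's read frequency for a factor divided by its frequency for the tag-only sample.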
# ELK1 = biological target: T2, ELK1 (Homo sapiens, UniProt P19419 1-428); settings: protein: recombinant; tags: N-terminal GST; dsDNA, one strand shown
# T2 sequence: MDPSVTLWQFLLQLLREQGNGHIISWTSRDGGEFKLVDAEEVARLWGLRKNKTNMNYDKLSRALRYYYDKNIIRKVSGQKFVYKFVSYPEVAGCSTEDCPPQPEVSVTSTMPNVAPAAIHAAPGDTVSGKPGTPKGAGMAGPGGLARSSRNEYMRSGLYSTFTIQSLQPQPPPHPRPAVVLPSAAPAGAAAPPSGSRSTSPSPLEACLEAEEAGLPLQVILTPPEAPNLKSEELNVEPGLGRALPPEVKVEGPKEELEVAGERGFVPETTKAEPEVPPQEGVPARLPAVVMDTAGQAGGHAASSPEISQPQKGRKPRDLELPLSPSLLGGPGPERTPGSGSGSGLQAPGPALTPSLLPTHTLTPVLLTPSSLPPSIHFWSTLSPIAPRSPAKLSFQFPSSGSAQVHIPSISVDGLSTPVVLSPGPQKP
# Method in brief: as §1
# GABPA = biological target: T3, GABPA (Homo sapiens, UniProt Q06546 1-454); settings: protein: recombinant; tags: N-terminal GST; dsDNA, one strand shown
# T3 sequence: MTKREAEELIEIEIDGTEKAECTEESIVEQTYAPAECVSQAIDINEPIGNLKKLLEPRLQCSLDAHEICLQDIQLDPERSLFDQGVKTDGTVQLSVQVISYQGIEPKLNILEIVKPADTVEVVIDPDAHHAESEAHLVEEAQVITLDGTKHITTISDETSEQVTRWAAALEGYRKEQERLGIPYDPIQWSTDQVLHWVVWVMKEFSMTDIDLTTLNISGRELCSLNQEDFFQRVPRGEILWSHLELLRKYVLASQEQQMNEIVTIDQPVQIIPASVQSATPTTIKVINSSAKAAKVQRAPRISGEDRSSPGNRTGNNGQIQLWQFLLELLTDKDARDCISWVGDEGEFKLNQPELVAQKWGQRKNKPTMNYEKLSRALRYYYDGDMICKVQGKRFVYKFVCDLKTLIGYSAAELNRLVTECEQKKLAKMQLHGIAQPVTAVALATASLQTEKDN
# Method in brief: as §1
# ERG = biological target: T4, ERG (Homo sapiens, UniProt P11308 1-479); settings: protein: recombinant; tags: N-terminal GST; dsDNA, one strand shown
# T4 sequence: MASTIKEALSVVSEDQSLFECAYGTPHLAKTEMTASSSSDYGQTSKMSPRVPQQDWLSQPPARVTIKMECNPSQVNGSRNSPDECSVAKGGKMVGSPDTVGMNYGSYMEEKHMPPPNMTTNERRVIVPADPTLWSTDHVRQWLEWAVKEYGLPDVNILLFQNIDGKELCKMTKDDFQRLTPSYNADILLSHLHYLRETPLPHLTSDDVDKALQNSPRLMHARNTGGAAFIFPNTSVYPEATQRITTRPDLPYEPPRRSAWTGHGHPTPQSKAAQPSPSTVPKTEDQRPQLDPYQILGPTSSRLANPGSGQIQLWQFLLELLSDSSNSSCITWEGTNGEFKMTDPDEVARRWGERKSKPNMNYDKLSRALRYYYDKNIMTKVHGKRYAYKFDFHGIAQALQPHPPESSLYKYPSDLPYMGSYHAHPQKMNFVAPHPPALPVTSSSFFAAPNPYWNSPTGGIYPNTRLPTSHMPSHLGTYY
# Method in brief: as §1
# ELF1 = ELF1 (Homo sapiens, UniProt P32519 1-619); settings: protein: recombinant; tags: N-terminal GST; dsDNA, one strand shown
# Sequence of ELF1 (P32519 whole entry): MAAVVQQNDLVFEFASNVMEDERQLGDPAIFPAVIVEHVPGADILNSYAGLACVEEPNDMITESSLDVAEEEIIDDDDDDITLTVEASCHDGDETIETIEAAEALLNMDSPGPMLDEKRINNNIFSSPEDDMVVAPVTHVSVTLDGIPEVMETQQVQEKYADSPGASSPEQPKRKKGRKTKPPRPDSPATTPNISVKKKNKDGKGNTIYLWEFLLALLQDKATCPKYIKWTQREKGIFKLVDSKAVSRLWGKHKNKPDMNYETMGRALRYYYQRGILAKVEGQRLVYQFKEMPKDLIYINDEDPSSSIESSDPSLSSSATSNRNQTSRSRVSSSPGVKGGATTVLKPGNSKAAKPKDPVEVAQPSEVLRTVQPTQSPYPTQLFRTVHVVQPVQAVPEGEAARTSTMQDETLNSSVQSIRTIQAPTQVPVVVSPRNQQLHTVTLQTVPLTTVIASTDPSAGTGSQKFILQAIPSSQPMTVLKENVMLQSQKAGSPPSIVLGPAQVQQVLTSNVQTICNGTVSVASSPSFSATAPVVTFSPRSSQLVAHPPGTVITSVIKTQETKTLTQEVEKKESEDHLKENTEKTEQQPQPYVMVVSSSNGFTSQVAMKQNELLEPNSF
# Method in brief: as §1
# EHF = biological target: T5, EHF (Homo sapiens, UniProt Q9NZC4 1-300); settings: protein: recombinant; tags: N-terminal GST; dsDNA, one strand shown
# T5 sequence: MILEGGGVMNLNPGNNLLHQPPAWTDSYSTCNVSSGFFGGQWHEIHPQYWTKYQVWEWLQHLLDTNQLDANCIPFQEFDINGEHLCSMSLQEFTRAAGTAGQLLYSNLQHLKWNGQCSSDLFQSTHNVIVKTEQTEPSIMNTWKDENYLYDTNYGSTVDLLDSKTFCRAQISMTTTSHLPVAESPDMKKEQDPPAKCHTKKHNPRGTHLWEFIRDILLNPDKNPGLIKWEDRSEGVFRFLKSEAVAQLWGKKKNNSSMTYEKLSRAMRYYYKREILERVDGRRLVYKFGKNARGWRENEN
# Method in brief: as §1
# SPI1 = SPI1 (Homo sapiens, UniProt P17947 1-270); settings: protein: recombinant; tags: N-terminal GST; dsDNA, one strand shown
# Method in brief: as §1
# SPIB = SPIB (Homo sapiens, UniProt Q01892 1-262); settings: protein: recombinant; tags: N-terminal GST; dsDNA, one strand shown
# Sequence of SPIB (Q01892 whole entry): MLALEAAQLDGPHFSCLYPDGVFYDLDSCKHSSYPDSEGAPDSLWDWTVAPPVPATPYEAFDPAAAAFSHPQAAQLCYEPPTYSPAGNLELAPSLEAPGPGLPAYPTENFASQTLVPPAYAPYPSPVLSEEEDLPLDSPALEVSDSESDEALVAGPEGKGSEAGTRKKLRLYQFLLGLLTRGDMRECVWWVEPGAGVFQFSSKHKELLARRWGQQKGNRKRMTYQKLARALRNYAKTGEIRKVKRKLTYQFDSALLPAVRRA
# Method in brief: as §1
# ELK3 = biological target: T6, ELK3 (Homo sapiens, UniProt P41970 1-407); settings: protein: recombinant; tags: N-terminal GST; dsDNA, one strand shown
# T6 sequence: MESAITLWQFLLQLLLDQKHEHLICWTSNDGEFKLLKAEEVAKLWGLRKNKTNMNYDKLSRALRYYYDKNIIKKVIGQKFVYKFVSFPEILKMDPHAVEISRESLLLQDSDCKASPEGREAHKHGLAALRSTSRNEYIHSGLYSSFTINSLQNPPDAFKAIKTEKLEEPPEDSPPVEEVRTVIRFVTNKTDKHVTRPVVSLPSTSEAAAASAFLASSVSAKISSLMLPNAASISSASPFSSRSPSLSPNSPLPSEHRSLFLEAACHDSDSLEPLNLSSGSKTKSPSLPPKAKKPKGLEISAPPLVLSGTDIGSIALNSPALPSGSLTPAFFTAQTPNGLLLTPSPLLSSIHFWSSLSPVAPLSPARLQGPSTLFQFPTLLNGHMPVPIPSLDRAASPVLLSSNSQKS
# Method in brief: as §1
# FEV = biological target: T7, FEV (Homo sapiens, UniProt Q99581 1-238); settings: protein: recombinant; tags: N-terminal GST; dsDNA, one strand shown
# T7 sequence: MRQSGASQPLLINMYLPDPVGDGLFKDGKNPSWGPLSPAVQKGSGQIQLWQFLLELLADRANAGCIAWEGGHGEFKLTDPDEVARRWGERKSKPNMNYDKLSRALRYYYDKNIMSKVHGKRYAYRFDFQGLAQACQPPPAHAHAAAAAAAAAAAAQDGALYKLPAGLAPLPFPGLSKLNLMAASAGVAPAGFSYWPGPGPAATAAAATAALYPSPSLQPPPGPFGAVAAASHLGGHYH
# Method in brief: as §1
# ETV5 = ETV5 (Homo sapiens, UniProt P41161 1-510); settings: protein: recombinant; tags: N-terminal GST; dsDNA, one strand shown
# Sequence of ETV5 (P41161 whole entry): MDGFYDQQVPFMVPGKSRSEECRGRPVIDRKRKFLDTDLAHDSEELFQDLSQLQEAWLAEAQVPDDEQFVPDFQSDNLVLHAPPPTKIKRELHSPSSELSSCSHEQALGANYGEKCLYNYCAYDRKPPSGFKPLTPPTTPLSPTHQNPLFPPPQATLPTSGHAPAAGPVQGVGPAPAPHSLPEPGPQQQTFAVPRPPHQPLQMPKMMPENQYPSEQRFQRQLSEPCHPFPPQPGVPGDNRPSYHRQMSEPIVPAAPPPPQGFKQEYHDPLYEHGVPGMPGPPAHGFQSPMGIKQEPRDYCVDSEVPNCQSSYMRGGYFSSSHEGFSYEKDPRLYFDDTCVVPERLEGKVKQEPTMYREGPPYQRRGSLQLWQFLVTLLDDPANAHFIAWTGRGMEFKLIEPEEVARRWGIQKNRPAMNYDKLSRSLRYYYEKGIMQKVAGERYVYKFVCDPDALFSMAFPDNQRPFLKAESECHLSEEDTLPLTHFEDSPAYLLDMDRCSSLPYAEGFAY
# Method in brief: as §1
# HSF1 = HSF1 (Homo sapiens, UniProt Q00613 1-529); settings: protein: recombinant; tags: N-terminal GST; chain copies: 3; dsDNA, one strand shown
# Sequence of HSF1 (Q00613 whole entry): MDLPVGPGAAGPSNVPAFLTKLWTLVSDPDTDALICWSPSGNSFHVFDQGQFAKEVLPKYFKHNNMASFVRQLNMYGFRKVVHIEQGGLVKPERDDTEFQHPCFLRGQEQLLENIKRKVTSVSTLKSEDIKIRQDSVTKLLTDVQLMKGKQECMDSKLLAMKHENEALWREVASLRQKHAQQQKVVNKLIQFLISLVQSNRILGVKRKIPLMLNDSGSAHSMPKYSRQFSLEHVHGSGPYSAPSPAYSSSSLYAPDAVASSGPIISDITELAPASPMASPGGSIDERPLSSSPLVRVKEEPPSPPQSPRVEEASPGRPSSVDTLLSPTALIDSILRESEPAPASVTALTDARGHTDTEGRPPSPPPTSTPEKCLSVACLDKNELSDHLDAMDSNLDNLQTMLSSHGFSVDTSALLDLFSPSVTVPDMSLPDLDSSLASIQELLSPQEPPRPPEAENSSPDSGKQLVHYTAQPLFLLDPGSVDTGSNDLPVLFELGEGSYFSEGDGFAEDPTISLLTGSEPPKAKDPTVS
# Method in brief: as §1
# SPIC = biological target: T8, SPIC (Homo sapiens, UniProt Q8N5J4 1-248); settings: protein: recombinant; tags: N-terminal GST; dsDNA, one strand shown
# T8 sequence: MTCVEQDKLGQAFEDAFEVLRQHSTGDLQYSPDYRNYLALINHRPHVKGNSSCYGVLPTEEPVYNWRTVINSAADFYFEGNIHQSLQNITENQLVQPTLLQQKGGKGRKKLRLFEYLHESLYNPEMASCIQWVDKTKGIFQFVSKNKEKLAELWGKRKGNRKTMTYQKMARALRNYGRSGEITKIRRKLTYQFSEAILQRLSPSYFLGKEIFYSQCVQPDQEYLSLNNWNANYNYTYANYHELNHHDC
# Method in brief: as §1
# ELF4 = ELF4 (Homo sapiens, UniProt Q99607 1-663); settings: protein: recombinant; tags: N-terminal GST; dsDNA, one strand shown
# Sequence of ELF4 (Q99607 whole entry): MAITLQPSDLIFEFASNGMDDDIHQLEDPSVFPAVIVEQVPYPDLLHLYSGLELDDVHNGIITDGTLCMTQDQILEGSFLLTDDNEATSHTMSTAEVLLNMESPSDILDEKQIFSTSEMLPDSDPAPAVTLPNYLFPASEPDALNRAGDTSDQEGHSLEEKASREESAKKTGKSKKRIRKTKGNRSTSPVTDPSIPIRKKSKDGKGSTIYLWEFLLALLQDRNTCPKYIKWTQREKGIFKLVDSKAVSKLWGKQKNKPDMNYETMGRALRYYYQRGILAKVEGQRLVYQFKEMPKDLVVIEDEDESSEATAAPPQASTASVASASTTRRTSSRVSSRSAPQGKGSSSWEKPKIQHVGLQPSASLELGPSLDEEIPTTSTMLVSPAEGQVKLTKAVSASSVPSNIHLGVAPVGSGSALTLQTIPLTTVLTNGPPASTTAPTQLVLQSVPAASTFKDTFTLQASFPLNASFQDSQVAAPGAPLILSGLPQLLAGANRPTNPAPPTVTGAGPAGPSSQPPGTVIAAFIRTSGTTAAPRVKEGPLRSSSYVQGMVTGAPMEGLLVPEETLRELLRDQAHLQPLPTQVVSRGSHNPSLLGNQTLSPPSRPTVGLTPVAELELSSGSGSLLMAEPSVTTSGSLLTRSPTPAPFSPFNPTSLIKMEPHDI
# Method in brief: as §1
# ETV2 = biological target: T9, ETV2 (Homo sapiens, UniProt O00321 1-342); settings: protein: recombinant; tags: N-terminal GST; dsDNA, one strand shown
# T9 sequence: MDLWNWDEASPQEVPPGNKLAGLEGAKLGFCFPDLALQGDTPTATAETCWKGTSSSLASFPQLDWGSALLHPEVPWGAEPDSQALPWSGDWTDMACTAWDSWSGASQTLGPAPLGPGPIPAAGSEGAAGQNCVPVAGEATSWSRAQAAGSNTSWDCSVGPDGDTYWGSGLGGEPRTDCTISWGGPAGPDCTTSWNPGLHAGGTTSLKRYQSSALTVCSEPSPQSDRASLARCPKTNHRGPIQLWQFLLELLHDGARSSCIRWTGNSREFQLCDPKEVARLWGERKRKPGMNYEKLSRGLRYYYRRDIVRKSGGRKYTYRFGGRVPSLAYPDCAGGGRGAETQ
# Method in brief: as §1
# ELF3 = biological target: T10, ELF3 (Homo sapiens, UniProt P78545 1-371); settings: protein: recombinant; tags: N-terminal GST; dsDNA, one strand shown
# T10 sequence: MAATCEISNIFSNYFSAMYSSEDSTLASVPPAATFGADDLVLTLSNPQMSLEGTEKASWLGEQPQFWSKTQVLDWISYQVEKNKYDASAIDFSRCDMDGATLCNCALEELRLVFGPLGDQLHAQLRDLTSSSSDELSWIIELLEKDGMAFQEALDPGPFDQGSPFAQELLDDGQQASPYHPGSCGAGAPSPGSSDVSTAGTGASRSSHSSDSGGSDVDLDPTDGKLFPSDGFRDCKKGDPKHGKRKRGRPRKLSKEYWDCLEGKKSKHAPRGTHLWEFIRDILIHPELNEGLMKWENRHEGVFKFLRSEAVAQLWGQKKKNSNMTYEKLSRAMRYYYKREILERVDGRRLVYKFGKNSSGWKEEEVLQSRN
# Method in brief: as §1
# CRX = CRX (Homo sapiens, UniProt O43186 1-299); settings: protein: recombinant; tags: N-terminal GST; dsDNA, one strand shown
# Sequence of CRX (O43186 whole entry): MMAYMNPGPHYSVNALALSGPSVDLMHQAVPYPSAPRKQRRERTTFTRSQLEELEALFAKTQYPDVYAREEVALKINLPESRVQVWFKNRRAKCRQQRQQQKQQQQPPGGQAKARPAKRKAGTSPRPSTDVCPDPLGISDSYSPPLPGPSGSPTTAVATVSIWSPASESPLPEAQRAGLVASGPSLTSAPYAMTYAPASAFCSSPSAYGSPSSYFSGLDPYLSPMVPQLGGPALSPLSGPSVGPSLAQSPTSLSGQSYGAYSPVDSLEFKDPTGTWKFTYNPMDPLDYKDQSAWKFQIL
# Method in brief: as §1
# ETV1 = ETV1 (Homo sapiens, UniProt P50549 1-477); settings: protein: recombinant; tags: N-terminal GST; dsDNA, one strand shown
# Sequence of ETV1 (P50549 whole entry): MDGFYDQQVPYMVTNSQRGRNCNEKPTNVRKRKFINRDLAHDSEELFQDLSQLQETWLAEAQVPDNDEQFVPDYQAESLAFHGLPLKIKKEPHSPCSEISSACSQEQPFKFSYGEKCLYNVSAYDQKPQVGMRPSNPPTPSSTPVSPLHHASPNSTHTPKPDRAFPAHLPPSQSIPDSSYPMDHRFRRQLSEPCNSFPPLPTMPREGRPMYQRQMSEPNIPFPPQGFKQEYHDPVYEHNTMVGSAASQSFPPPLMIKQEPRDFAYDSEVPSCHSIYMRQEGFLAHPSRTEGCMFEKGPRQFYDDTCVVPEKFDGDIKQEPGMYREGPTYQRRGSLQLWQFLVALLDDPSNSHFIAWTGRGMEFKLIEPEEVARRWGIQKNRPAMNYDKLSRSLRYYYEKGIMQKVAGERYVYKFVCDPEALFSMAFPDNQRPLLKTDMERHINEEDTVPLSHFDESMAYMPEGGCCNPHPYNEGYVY
# Method in brief: as §1
sequence,measurement,setting,value
ACTTAG,binding signal,FLI1,"1.04 fold enrichment (6-mer frequency, TF over GST control)"
same,binding signal,ELK1,"1.06 fold enrichment (6-mer frequency, TF over GST control)"
same,binding signal,GABPA,"1.11 fold enrichment (6-mer frequency, TF over GST control)"
same,binding signal,ERG,"1.09 fold enrichment (6-mer frequency, TF over GST control)"
same,binding signal,ELF1,"1.05 fold enrichment (6-mer frequency, TF over GST control)"
same,binding signal,EHF,"1.11 fold enrichment (6-mer frequency, TF over GST control)"
same,binding signal,SPI1,"1.05 fold enrichment (6-mer frequency, TF over GST control)"
same,binding signal,SPIB,"1.11 fold enrichment (6-mer frequency, TF over GST control)"
same,binding signal,ELK3,"1.17 fold enrichment (6-mer frequency, TF over GST control)"
same,binding signal,FEV,"1.03 fold enrichment (6-mer frequency, TF over GST control)"
same,binding signal,ETV5,"1.16 fold enrichment (6-mer frequency, TF over GST control)"
same,binding signal,HSF1,"1.27 fold enrichment (6-mer frequency, TF over GST control)"
same,binding signal,SPIC,"1.1 fold enrichment (6-mer frequency, TF over GST control)"
same,binding signal,ELF4,"1.03 fold enrichment (6-mer frequency, TF over GST control)"
same,binding signal,ETV2,"1.12 fold enrichment (6-mer frequency, TF over GST control)"
same,binding signal,ELF3,"1.2 fold enrichment (6-mer frequency, TF over GST control)"
same,binding signal,CRX,"1.72 fold enrichment (6-mer frequency, TF over GST control)"
same,binding signal,ETV1,"1.04 fold enrichment (6-mer frequency, TF over GST control)"
